Laboratory results: the supplement of paper PMC6411743
± gives the standard deviation of the averaged measurements. Of roughly 6,200 targets only a part is listed; those with the largest changes were picked by preference.

Compound: Nc1ncnc2c1ncn2[C@@H]1O[C@H](COP(=O)(O)OP(=O)(O)NP(=O)(O)O)[C@@H](O)[C@H]1O [adenylyl imidodiphosphate]
Assay: NP40-soluble protein abundance relative to vehicle (solubility fold change) (ratio); higher = more soluble protein in presence of AMP-PNP
Summary of the method: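 Jurkat crude lysate (Dounce-homogenised) was treated with eight concentrations from 0.1 to 10 mM for 10 min at room temperature, then 3 min at 37 °C. It was solubilised with 0.8% NP40 and benzonase (60 min, 4 °C) and ultracentrifuged, and the supernatant was TMT-labelled for LC-MS/MS. Intensities were vsn-normalised, and the value is the fold change against the NP40-processed vehicle per replicate, from three independent experiments.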

UniProt A6H8Y1, sequence (A6H8Y1 whole entry, one chain of several): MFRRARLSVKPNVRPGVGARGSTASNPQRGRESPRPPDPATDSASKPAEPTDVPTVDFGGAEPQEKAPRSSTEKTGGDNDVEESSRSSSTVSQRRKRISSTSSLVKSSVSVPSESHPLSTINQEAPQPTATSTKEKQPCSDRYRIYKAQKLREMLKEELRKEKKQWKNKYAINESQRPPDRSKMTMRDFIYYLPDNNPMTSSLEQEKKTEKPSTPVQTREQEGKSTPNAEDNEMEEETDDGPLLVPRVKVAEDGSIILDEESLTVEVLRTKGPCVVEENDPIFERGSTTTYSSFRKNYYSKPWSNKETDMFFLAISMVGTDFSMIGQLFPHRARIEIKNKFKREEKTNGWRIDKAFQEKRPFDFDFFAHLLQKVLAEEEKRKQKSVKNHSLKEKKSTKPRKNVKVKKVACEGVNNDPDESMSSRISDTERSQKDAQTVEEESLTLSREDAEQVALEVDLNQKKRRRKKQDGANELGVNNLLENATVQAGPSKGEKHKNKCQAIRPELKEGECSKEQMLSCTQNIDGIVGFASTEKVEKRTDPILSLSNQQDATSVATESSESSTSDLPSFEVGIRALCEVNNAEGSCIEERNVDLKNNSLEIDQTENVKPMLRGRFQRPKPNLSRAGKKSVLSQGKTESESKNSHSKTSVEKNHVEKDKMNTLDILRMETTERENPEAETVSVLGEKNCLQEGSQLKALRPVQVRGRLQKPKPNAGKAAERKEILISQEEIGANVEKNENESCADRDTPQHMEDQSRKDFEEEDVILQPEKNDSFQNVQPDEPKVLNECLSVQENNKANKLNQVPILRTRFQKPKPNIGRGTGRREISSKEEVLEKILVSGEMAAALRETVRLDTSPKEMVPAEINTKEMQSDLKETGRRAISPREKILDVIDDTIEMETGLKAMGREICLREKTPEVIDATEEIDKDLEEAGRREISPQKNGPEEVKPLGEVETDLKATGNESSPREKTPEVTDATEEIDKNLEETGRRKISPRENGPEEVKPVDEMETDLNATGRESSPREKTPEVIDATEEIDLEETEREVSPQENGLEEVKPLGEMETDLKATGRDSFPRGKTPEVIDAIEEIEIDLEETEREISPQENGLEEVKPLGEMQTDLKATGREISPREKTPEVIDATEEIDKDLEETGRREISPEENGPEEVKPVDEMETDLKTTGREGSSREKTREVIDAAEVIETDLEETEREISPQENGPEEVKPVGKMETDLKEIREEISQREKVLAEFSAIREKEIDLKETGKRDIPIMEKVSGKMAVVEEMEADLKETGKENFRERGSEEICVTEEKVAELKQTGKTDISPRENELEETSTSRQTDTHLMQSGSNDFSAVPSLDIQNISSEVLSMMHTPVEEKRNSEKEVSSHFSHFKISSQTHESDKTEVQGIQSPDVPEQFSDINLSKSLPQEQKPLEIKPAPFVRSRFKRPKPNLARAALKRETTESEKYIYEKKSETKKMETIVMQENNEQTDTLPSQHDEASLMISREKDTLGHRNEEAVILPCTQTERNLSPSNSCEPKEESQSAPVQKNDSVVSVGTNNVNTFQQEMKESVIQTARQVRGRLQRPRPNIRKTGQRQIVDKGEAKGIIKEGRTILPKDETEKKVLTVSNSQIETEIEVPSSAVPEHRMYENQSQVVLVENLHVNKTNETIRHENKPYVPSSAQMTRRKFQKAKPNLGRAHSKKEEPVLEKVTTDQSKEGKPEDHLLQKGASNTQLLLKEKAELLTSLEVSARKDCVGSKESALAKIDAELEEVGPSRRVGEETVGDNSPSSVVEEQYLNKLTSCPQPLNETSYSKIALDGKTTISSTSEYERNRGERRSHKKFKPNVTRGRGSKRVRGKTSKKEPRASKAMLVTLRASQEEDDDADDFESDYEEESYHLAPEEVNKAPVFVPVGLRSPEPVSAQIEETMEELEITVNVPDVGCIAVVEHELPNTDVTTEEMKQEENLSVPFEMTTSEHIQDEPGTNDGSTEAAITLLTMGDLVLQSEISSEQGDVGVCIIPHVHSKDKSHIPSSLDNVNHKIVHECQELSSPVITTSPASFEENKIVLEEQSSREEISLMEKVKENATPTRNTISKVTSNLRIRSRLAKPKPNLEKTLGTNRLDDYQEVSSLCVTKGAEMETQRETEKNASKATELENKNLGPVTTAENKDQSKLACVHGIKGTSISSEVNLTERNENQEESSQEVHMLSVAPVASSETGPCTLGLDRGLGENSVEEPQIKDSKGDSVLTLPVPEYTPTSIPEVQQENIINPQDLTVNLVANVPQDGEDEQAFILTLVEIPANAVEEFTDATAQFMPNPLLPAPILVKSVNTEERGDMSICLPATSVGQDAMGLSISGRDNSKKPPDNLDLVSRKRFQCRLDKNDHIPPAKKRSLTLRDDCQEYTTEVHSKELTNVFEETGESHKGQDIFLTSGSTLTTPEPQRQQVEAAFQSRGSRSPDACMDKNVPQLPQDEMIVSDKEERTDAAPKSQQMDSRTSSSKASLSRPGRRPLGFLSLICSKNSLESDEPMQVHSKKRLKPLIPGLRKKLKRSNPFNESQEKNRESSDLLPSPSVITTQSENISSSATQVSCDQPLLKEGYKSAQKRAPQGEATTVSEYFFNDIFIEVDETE
UniProt O43670, sequence (O43670 whole entry, one chain of several): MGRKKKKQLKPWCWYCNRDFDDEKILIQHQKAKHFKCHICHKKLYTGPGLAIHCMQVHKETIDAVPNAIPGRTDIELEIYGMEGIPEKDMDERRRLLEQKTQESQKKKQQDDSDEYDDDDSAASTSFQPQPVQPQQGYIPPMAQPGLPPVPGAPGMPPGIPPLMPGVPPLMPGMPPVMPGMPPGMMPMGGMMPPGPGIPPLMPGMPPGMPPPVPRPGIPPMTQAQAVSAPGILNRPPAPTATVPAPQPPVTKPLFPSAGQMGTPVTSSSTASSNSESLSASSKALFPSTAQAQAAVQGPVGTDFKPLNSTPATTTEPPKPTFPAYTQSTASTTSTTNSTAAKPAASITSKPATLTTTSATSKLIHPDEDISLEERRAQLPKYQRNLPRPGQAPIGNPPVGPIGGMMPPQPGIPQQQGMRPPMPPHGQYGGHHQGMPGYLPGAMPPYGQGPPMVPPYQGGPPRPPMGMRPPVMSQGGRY
UniProt Q96K21, sequence (Q96K21 whole entry, one chain of several): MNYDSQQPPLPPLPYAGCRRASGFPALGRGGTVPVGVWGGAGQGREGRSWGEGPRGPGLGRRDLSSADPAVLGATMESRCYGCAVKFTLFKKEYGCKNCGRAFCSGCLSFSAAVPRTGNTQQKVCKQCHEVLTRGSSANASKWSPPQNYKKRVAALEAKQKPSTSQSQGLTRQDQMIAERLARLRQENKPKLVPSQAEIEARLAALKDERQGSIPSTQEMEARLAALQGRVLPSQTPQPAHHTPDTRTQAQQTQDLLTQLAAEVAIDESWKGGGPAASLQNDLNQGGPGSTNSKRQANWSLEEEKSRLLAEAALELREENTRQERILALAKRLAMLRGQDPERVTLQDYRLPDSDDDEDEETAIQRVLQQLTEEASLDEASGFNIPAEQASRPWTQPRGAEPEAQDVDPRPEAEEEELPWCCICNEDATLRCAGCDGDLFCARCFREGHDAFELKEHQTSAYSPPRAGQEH
UniProt Q9H9L4, sequence (Q9H9L4 whole entry, one chain of several): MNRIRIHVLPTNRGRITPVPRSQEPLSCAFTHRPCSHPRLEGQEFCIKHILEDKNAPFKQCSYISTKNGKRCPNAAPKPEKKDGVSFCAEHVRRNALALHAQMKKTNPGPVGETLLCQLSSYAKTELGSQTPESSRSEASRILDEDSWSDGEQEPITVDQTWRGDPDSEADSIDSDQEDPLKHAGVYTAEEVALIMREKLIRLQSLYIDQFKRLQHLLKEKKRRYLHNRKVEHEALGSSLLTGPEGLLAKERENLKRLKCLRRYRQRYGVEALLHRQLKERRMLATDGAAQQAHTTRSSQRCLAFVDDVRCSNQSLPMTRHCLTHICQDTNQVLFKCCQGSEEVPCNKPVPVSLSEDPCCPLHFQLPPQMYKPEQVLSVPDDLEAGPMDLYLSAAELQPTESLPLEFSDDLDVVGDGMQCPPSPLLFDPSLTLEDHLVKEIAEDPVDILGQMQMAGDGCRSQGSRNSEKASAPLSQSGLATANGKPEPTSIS
UniProt Q96SB4, sequence (Q96SB4 whole entry, one chain of several): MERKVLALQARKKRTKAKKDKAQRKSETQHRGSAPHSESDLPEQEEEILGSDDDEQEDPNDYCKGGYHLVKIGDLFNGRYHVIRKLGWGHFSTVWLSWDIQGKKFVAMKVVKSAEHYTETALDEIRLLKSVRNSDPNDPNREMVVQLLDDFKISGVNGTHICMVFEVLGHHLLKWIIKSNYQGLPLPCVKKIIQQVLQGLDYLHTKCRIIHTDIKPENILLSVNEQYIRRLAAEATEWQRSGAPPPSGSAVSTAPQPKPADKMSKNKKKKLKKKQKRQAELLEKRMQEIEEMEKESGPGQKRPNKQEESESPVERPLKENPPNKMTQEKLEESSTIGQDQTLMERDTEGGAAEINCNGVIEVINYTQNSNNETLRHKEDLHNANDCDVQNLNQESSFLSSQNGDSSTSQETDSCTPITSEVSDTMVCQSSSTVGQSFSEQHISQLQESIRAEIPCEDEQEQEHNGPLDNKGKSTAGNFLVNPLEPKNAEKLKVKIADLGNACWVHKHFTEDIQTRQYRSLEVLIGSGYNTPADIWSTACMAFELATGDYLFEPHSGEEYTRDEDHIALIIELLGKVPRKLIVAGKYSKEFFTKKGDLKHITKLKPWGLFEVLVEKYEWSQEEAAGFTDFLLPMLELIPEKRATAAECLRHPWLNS
UniProt Q2TAA2, sequence (Q2TAA2 whole entry, one chain of several): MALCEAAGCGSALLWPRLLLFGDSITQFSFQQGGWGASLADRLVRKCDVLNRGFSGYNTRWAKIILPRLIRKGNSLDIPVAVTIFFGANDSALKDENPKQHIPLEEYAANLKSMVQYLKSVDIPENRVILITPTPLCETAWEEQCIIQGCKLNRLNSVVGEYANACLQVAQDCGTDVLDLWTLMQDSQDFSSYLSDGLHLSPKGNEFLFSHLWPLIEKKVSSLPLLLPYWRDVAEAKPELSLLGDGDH

Target	NP40-soluble protein abundance (concentration: 1mM)	NP40-soluble protein abundance (concentration: 2mM)	NP40-soluble protein abundance (concentration: 4mM)	NP40-soluble protein abundance (concentration: 6mM)	NP40-soluble protein abundance (concentration: 8mM)	NP40-soluble protein abundance (concentration: 10mM)
G3V4X1|P62191|P62191-2 (UniProt P62191)	0.942 ± 0.045	0.906 ± 0.049	0.888 ± 0.079	0.896 ± 0.1	0.882 ± 0.1	0.89 ± 0.12
E7EQY1|Q96C01 (UniProt Q96C01)	1.01 ± 0.036	1.11 ± 0.07	0.988 ± 0.082	0.991 ± 0.062	0.958 ± 0.062	0.968 ± 0.11
H7BYF2|Q5JRG1|Q9BVL2|Q9BVL2-2|Q9BVL2-3 (UniProt Q9BVL2)	1.031 ± 0.0089	1.1 ± 0.095	1.04 ± 0.053	1.03 ± 0.033	1.04 ± 0.026	1.11 ± 0.06
H7C5G1|Q2TAA2 (UniProt Q2TAA2)	0.995 ± 0.037	0.975 ± 0.015	0.98 ± 0.028	0.972 ± 0.016	0.965 ± 0.022	0.981 ± 0.028
F8VX10|F8VXI8|Q9H9L4 (UniProt Q9H9L4)	1.01 ± 0.014	1.06 ± 0.033	1.05 ± 0.033	1.02 ± 0.066	1.031 ± 0.0027	1.04 ± 0.044
F5GXC5|H3BUJ1|Q8TB96 (UniProt Q8TB96)	1.01 ± 0.017	1.02 ± 0.054	1.01 ± 0.037	1.008 ± 0.0079	1.01 ± 0.024	0.996 ± 0.023
K7EK07|P84243 (UniProt P84243+K7EK07)	0.97 ± 0.11	1.01 ± 0.094	1.01 ± 0.084	1.08 ± 0.13	1.09 ± 0.15	1.16 ± 0.1
E9PGC5|Q15262-2|Q15262-3|Q15262-4|Q5TG12|Q15262 (UniProt Q15262)	1.02 ± 0.011	1.04 ± 0.053	1.02 ± 0.028	1.01 ± 0.015	0.997 ± 0.011	1.01 ± 0.019
E9PLT2|P17480|P17480-2 (UniProt P17480)	1.08 ± 0.032	1.23 ± 0.06	1.32 ± 0.055	1.47 ± 0.026	1.56 ± 0.027	1.73 ± 0.044
K7EIU8|Q13485 (UniProt Q13485)	0.986 ± 0.065	0.936 ± 0.062	0.99 ± 0.091	1.04 ± 0.084	1.08 ± 0.08	1.03 ± 0.093
A0A0A0MTL5|Q13309|Q13309-2 (UniProt Q13309)	0.986 ± 0.041	0.965 ± 0.037	0.976 ± 0.029	0.932 ± 0.053	0.923 ± 0.036	0.91 ± 0.014
H0YLE6|Q9NWH9 (UniProt Q9NWH9)	1.05 ± 0.044	1.11 ± 0.083	1.08 ± 0.039	1.12 ± 0.092	1.11 ± 0.094	1.17 ± 0.094
G5E994|Q5VW38|Q5VW38-2 (UniProt Q5VW38)	1.026 ± 0.0089	1.01 ± 0.018	0.976 ± 0.02	0.983 ± 0.024	1.01 ± 0.021	1.018 ± 0.0091
E7EUU4|E7EX73|E9PGM1|Q04637-8|Q04637-4 (UniProt Q04637)	1.06 ± 0.036	1.12 ± 0.039	1.12 ± 0.045	1.14 ± 0.063	1.15 ± 0.039	1.17 ± 0.056
M0QXA7|O95785-3 (UniProt O95785)	1.02 ± 0.031	1.04 ± 0.029	1.06 ± 0.013	1.04 ± 0.034	1.02 ± 0.023	1.07 ± 0.032
A0A0A0MQS2|F5H0Q6 (UniProt Q8N2M8)	1.06 ± 0.049	1.13 ± 0.083	1.04 ± 0.064	1.06 ± 0.1	1.04 ± 0.043	1.06 ± 0.015
H3BLV9|Q5R363|Q96SB4|Q96SB4-3|Q96SB4-4 (UniProt Q96SB4)	1.08 ± 0.011	1.14 ± 0.035	1.22 ± 0.035	1.29 ± 0.036	1.359 ± 0.011	1.46 ± 0.044
B4E0Y9|Q8NBY1|Q9P289 (UniProt Q9P289)	0.999 ± 0.019	1.03 ± 0.059	1.01 ± 0.034	1.05 ± 0.036	1.01 ± 0.045	1.06 ± 0.039
C9JJV1|Q9Y5U2|Q9Y5U2-2|A6NCC9|C9JHT9|E9PME3 (UniProt Q9Y5U2)	1.01 ± 0.013	1.04 ± 0.076	1.01 ± 0.01	0.968 ± 0.047	0.951 ± 0.048	0.968 ± 0.068
K7EMM8|Q49A26|Q49A26-2|Q49A26-3|Q49A26-4 (UniProt Q49A26)	1.07 ± 0.062	1.14 ± 0.1	1.16 ± 0.14	1.25 ± 0.17	1.31 ± 0.2	1.47 ± 0.3
N4BP1 (UniProt O75113)	1.01 ± 0.014	1.02 ± 0.039	1.02 ± 0.032	0.979 ± 0.027	0.96 ± 0.012	0.954 ± 0.028
A0A0G2JNU3|A6H8Y1|A6H8Y1-6|A6H8Y1-7 (UniProt A6H8Y1)	1.05 ± 0.041	1.087 ± 0.0063	1.12 ± 0.056	1.17 ± 0.067	1.12 ± 0.07	1.22 ± 0.046
H3BRF9|Q96K21|Q96K21-3 (UniProt Q96K21)	0.998 ± 0.015	1.03 ± 0.05	1.02 ± 0.049	0.979 ± 0.02	0.959 ± 0.028	0.997 ± 0.044
I3L448|Q5TC12 (UniProt Q5TC12)	1.01 ± 0.033	1.02 ± 0.015	1.01 ± 0.039	0.992 ± 0.029	0.965 ± 0.027	0.977 ± 0.039
B0YIW6|P48444 (UniProt P48444)	0.98 ± 0.015	0.931 ± 0.045	0.949 ± 0.01	0.9391 ± 0.0089	0.9554 ± 0.0037	0.921 ± 0.017
J3QRS9|O43670|O43670-2|O43670-4|X6R4W8 (UniProt O43670)	1.09 ± 0.073	1.09 ± 0.087	1.15 ± 0.074	1.25 ± 0.065	1.29 ± 0.062	1.34 ± 0.1
J3KPH8|Q8WUI4|Q8WUI4-3|Q8WUI4-4|Q8WUI4-5|Q8WUI4-6|Q8WUI4-7|Q8WUI4-8 (UniProt Q8WUI4)	0.979 ± 0.04	1 ± 0.027	1 ± 0.026	0.98 ± 0.024	0.998 ± 0.067	0.9557 ± 0.0038
A0A0A0MQS0|A8MW92|F8W9L8|A8MW92-4 (UniProt A8MW92)	0.995 ± 0.044	1.11 ± 0.088	1.1 ± 0.041	1.15 ± 0.036	1.17 ± 0.081	1.26 ± 0.019
CHMP2A (UniProt O43633)	0.949 ± 0.013	1.02 ± 0.094	0.936 ± 0.021	0.966 ± 0.043	0.971 ± 0.031	0.915 ± 0.078
F8WF69|P09496-2 (UniProt P09496)	0.9494 ± 0.001	0.919 ± 0.057	0.873 ± 0.05	0.833 ± 0.033	0.806 ± 0.014	0.813 ± 0.018
